# PubChem BioAssay AID1159580 (chemical genetic matrix, 2015)
# Hit rate of the full screen: of about 5,500 compounds, about 2,000 (36%) were called active. Another 18% or so got no clear call; they are omitted. Some of the results follow. Values without a mark were called inactive. No stated cut-off is given here; in the data, active means normalized growth mostly below about 0.91 (no sharp cut-off); inconclusive means no clear call, values can overlap the other calls; inactive means mostly above about 0.92.
# Assay: chemical genetic growth profiling, strain panel (AID 1159580);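 further: tested at 20 µM; growth read once vehicle control cultures reached saturation at 30 °C; 1 = growth at the plate median or of vehicle wells; lower values mean less growth of the strain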
# Conditions: S. cerevisiae deletion strains, growth OD
# [1] = locus YAL013W, strain DEP1, active compounds read low
# [2] = locus YBR229C, strain ROT2, active compounds read low
# [3] = locus YCL061C, strain MRC1, active compounds read low
# [4] = locus YDL101C, strain DUN1, active compounds read low
# [5] = locus YDR150W, strain NUM1, active compounds read low
# [6] = locus YEL061C, strain CIN8, active compounds read low
# [7] = locus YGR078C, strain PAC10, active compounds read low
# [8] = locus YHR030C, strain SLT2, active compounds read low
# [9] = locus YHR087W, strain rtc3, active compounds read low
# [10] = locus YJR075W, strain HOC1, active compounds read low
# [11] = locus YKL190W, strain CNB1, active compounds read low
# [12] = locus YLR039C, strain RIC1, active compounds read low
# [13] = locus YLR058C, strain SHM2 (second series), active compounds read low
# [14] = locus YLR085C, strain ARP6, active compounds read low
# [15] = locus YLR262C, strain YPT6, active compounds read low
# [16] = locus YML094W, strain GIM5, active compounds read low
# [17] = locus YMR219W, strain ESC1, active compounds read low
# [18] = locus YMR263W, strain SAP30, active compounds read low
# [19] = locus YNL153C, strain GIM3, active compounds read low
# [20] = locus YNL298W, strain CLA4 (second series), active compounds read low
# [21] = locus YNL322C, strain KRE1, active compounds read low
# [22] = locus YNR030W, strain Alg12, active compounds read low
# [23] = locus YPL055C, strain LGE1, active compounds read low
# [24] = locus YPL241C, strain CIN2, active compounds read low
# [25] = locus YPR135W, strain CTF4, active compounds read low
smiles,measurement,setting,value
O=S(=O)(c1cc(Br)c(Br)s1)N1CCCCC1,normalized growth,[1],1.01
same,normalized growth,[2],0.993
same,normalized growth,[3],0.967
same,normalized growth,[4],0.963
same,normalized growth,"locus YDL134C, strain PPH21, active compounds read low",1.02
same,normalized growth,[5],1.01
same,normalized growth,[6],1.01
same,normalized growth,[7],1.01
same,normalized growth,"locus YGR229C, strain SMI1, active compounds read low",0.984
same,normalized growth,[8],1.14
same,normalized growth,[9],1.03
same,normalized growth,"locus YJR043C, strain POL32, active compounds read low",0.964
same,normalized growth,[10],1.01
same,normalized growth,[11],1.02
same,normalized growth,[12],0.942
same,normalized growth,[13],1.01
same,normalized growth,[14],1.02
same,normalized growth,[15],0.991
same,normalized growth,[16],1
same,normalized growth,[17],1
same,normalized growth,[18],1
same,normalized growth,[19],0.955
same,normalized growth,[20],1.02
same,normalized growth,[21],1.02
same,normalized growth,[22],1.03
same,normalized growth,[23],0.946
same,normalized growth,[24],1
same,normalized growth,[25],1.04
COc1ccc(OC)c(S(=O)(=O)NCc2c(F)cccc2Cl)c1,normalized growth,[1],0.994
same,normalized growth,[2],1.01
same,normalized growth,[3],1.01
same,normalized growth,[4],1.02
same,normalized growth,[5],0.985
same,normalized growth,[6],1.04
same,normalized growth,[7],1.02
same,normalized growth,[8],1.02
same,normalized growth,[9],1
same,normalized growth,[10],1.01
same,normalized growth,[11],1.01
same,normalized growth,[12],0.928
same,normalized growth,[13],1.02
same,normalized growth,[14],1.02
same,normalized growth,[15],0.893
same,normalized growth,[16],0.992
same,normalized growth,[17],1.01
same,normalized growth,[18],1.01
same,normalized growth,"locus YMR307W, strain GAS1, active compounds read low",1.09
same,normalized growth,[19],0.993
same,normalized growth,[20],1.02
same,normalized growth,[21],1.01
same,normalized growth,[22],1.02
same,normalized growth,"locus YOL006C, strain TOP1, active compounds read low",0.98
same,normalized growth,[23],1.02
same,normalized growth,[24],1.01
same,normalized growth,[25],1.01
COc1cc(Cl)c(NS(=O)(=O)c2cc(Br)c(Br)s2)c(OC)c1,normalized growth,"locus YAR019C, strain CDC15, active compounds read low",0.96
same,normalized growth,"locus YBL105C, strain PKC1, active compounds read low",0.977
same,normalized growth,"locus YBR135W, strain CKS1, active compounds read low",0.967
same,normalized growth,"locus YBR136W, strain MEC1, active compounds read low",0.977
same,normalized growth,"locus YBR160W, strain CDC28, active compounds read low",0.958
same,normalized growth,"locus YDL017W, strain CDC7, active compounds read low",0.978
same,normalized growth,"locus YDL028C, strain MPS1, active compounds read low",0.96
same,normalized growth,[4],0.977
same,normalized growth,"locus YDL108W, strain KIN28, active compounds read low",0.957
same,normalized growth,"locus YDL132W, strain cdc53, active compounds read low",0.954
same,normalized growth,"locus YDL214C, strain PRR2, active compounds read low",0.916
same,normalized growth,"locus YDR052C, strain DBF4, active compounds read low",0.988
same,normalized growth,"locus YDR054C, strain cdc34, active compounds read low",0.953
same,normalized growth,"locus YDR226W, strain ADK1, active compounds read low",0.962
same,normalized growth,"locus YDR477W, strain SNF1, active compounds read low",0.904
same,normalized growth,"locus YER123W, strain YCK3, active compounds read low",0.898
same,normalized growth,"locus YER133W, strain GLC7, active compounds read low",0.918
same,normalized growth,"locus YFL009W, strain cdc4, active compounds read low",0.948
same,normalized growth,"locus YFL029C, strain CAK1, active compounds read low",0.956
same,normalized growth,"locus YFR003C, strain YPI1, active compounds read low",0.973
same,normalized growth,"locus YFR019W, strain FAB1, active compounds read low",0.964
same,normalized growth,"locus YFR028C, strain CDC14, active compounds read low",0.949
same,normalized growth,"locus YGR040W, strain KSS1, active compounds read low",0.888
same,normalized growth,"locus YGR052W, strain FMP48, active compounds read low",0.923
same,normalized growth,"locus YGR092W, strain DBF2, active compounds read low",0.831
same,normalized growth,[8],0.664 (active)
same,normalized growth,"locus YHR079C, strain IRE1, active compounds read low",0.905
same,normalized growth,"locus YHR082C, strain KSP1, active compounds read low",0.924
same,normalized growth,"locus YHR205W, strain SCH9, active compounds read low",0.933
same,normalized growth,"locus YIL147C, strain SLN1, active compounds read low",0.961
same,normalized growth,"locus YJL095W, strain BCK1, active compounds read low",0.885
same,normalized growth,"locus YJL128C, strain PBS2, active compounds read low",0.923
same,normalized growth,"locus YJL157C, strain FAR1, active compounds read low",0.919
same,normalized growth,"locus YJR016C, strain ILV3, active compounds read low",0.972
same,normalized growth,"locus YJR066W, strain TOR1 (second series), active compounds read low",0.858
same,normalized growth,"locus YJR066W, strain TOR1, active compounds read low",0.896
same,normalized growth,"locus YKL048C, strain ELM1, active compounds read low",0.969
same,normalized growth,"locus YKL067W, strain YNK1, active compounds read low",0.9
same,normalized growth,"locus YKL101W, strain HSL1, active compounds read low",0.917
same,normalized growth,"locus YKL193C, strain SDS22, active compounds read low",0.959
same,normalized growth,"locus YKL203C, strain TOR2, active compounds read low",0.986
same,normalized growth,"locus YLR113W, strain HOG1, active compounds read low",0.815 (active)
same,normalized growth,"locus YLR133W, strain CKI1, active compounds read low",0.959
same,normalized growth,"locus YLR403W, strain SFP1, active compounds read low",0.922
same,normalized growth,"locus YML070W, strain DAK1, active compounds read low",0.916
same,normalized growth,"locus YMR001C, strain CDC5, active compounds read low",0.969
same,normalized growth,"locus YMR205C, strain PFK2 (second series), active compounds read low",0.948
same,normalized growth,"locus YMR277W, strain FCP1, active compounds read low",0.946
same,normalized growth,"locus YNL006W, strain LST8, active compounds read low",0.955
same,normalized growth,"locus YNL020C, strain ARK1, active compounds read low",0.931
same,normalized growth,"locus YNL161W, strain CBK1, active compounds read low",0.97
same,normalized growth,"locus YNL183C, strain NPR1, active compounds read low",0.904
same,normalized growth,"locus YNL207W, strain RIO2, active compounds read low",0.962
same,normalized growth,"locus YNL222W, strain SSU72, active compounds read low",0.95
same,normalized growth,"locus YNL307C, strain MCK1 (second series), active compounds read low",0.902
same,normalized growth,"locus YOL078W, strain AVO1, active compounds read low",0.96
same,normalized growth,"locus YOL136C, strain PFK27, active compounds read low",0.901
same,normalized growth,"locus YOR061W, strain CKA2, active compounds read low",0.912
same,normalized growth,"locus YOR119C, strain RIO1, active compounds read low",0.918
same,normalized growth,"locus YOR231W, strain MKK1, active compounds read low",0.908
same,normalized growth,"locus YOR329C, strain SCD5, active compounds read low",0.965
same,normalized growth,"locus YPL031C, strain PHO85, active compounds read low",0.894
same,normalized growth,"locus YPL153C, strain RAD53, active compounds read low",0.866
same,normalized growth,"locus YPL204W, strain HRR25, active compounds read low",0.868
same,normalized growth,"locus YPL209C, strain IPL1, active compounds read low",0.976
same,normalized growth,"locus YPL256C, strain CLN2, active compounds read low",0.856 (active)
same,normalized growth,"locus YPR025C, strain CCL1, active compounds read low",0.968
same,normalized growth,"locus YPR106W, strain ISR1, active compounds read low",0.954
same,normalized growth,"locus YPR111W, strain DBF20, active compounds read low",0.938
same,normalized growth,"strain NNK1, active compounds read low",0.975
same,normalized growth,"strain TSCII, active compounds read low",0.963
